Bioassay records: PubChem BioAssay, National Center for Advancing Translational Sciences (NCATS)
MCF10A rereplic = A quantitative high throughput screen for small molecules that induce DNA re-replication in MCF 10a normal breast cells. Potency, µM (doses to about 46.1 µM), most hits filed as activators. 350,000 tested, 2.9% active. AID 624296, 2012. MCF 10A DNA re-replication, Hoechst nuclear intensity, 48 h; note: nearly all actives have a fitted effect of over 50% in size
TDP1 cell CPT = qHTS for Inhibitors of human tyrosyl-DNA phosphodiesterase 1 (TDP1): qHTS in cells in presence of CPT | chicken DT40 Tdp1-/-;hTDP1 cells + 20 nM CPT, ATP luminescence, 48 h | 420,000 tested, 12% active | AID 686979, 2013 | Potency, µM (series often up to 46.2 µM), hits mostly inhibitors; note: nearly all actives have a fitted effect of over 55% in size
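Cell growth measured by CellTiter-Glo luminescence after a minimum 48 h, 37 C compound exposure with 20 nM CPT in Tdp1-knockout DT40 cells stably expressing hTDP1, seeded 400/well; qHTS titration format.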
SW480 rereplic = A quantitative high throughput screen for small molecules that induce DNA re-replication in SW480 colon adenocarcinoma cells; Potency, µM (highest dose often 46.1 µM), usual class: activators; SW480 DNA re-replication, Hoechst DNA content imaging, 48 h; 340,000 tested, 1.8% active; note: nearly all actives have a fitted effect of over 55% in size
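Cells (250 per well) received 23 nL compound or DMSO by pin tool and were kept 48 hr at 37 C, 5% CO2. Nuclei were then stained with Hoechst for 40 min and scanned for DNA content.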
Chronic BCR inh = qHTS Assay to Find Inhibitors of Chronic Active B-Cell Receptor Signaling | ABC-DLBCL IkBa-CBG/CBR reporter, luminescence ratio, 4 h | Potency, µM (highest dose often 46.1 µM), hits mostly inhibitors | 340,000 tested, 0.05% active; active = well fitted inhibition curve with a large enough effect in the signal ratio, with a control signal flat, not every such curve was filed as active; inconclusive = small, poorly fitted or top-dose-only effect, or effect the other way, or a change in a side signal; the % refers to the signal ratio
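Cell line TMD8 (human ABC DLBCL), stably expressing tet-inducible CBG68-IkBa fusion and CBR; IMDM/0.5% FBS; cpd up to 46 uM; dox induction, 4 h, 37C/5% CO2; dual luminescence; green/red ratio; MG132 control.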
IL1B secr inh = qHTS for Inhibitors of Inflammasome Signaling: IL-1-beta AlphaLISA Primary Screen | THP-1 LPS/ATP IL-1B secretion, AlphaLISA, 16 h; active compounds read low | activity change, % at 57.5 µM | 360,000 tested, 4.7% active | AID 743279, 2014; in the data active = activity change below about -50%; inconclusive = mostly about -30% to -49%
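THP-1 cells pretreated 1 hr with compounds (up to 57.5 uM final), then stimulated with LPS (250 ng/mL final) plus ATP (1.25 mM final); secreted IL-1B measured by AlphaLISA after 16 hr, decreased signal indicating inhibition.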
DT40 TDP1 no CPT = qHTS for Inhibitors of human tyrosyl-DNA phosphodiesterase 1 (TDP1): qHTS in cells in absence of CPT. DT40 Tdp1-/- hTDP1 cells, no CPT, ATP luminescence, 48 h. Potency, µM (doses to about 46.2 µM), usual class: inhibitors. 420,000 tested, 15% active; note: nearly all actives have a fitted effect of over 55% in size
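A cellular qHTS used chicken DT40 cells lacking endogenous Tdp1 but carrying stably transfected human TDP1. Compounds were applied without camptothecin, and cell growth kinetics were judged by ATP-dependent luminescence after ≥48 hr.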
Each line names hits and unclear results; the compound was inactive in the other large screens. The list is not random: actives were taken first. Their share in the collection is about 19%. Unless noted, calls come from the whole dose curve; as a rule, active = well fitted curve in the direction sought with a large enough effect; inconclusive = small, poorly fitted or top-dose-only effect, or another doubt; inactive = no such curve, though single readings can be large; an effect the other way counts as inactive or inconclusive.

CCC/C=C(\CCC)C(NC(=O)OCC(C)C)c1ccc(C(=O)OC)cc1 (configuration not stated)	TDP1 cell CPT 23.1µM, DT40 TDP1 no CPT 14.6µM
O=S(=O)(c1ccccc1)[C@@]1(c2ccc(Br)cc2)C[C@@H]2ON=C(c3cccc(Br)c3)[C@@H]2C1	TDP1 cell CPT inconclusive, DT40 TDP1 no CPT 18.4µM
O=C(Nc1cccc(S(=O)(=O)N2CCCC2)c1)c1ccco1	DT40 TDP1 no CPT inconclusive
O=C(c1ccccc1)c1cccc(C(=O)c2ccccc2)c1	none
COc1ccc(Cc2c(-c3ccc(Cl)cc3)nc3cc(C)c(Br)c(C)n23)c(C)c1	TDP1 cell CPT inconclusive, DT40 TDP1 no CPT inconclusive (no result: MCF10A rereplic, SW480 rereplic, Chronic BCR inh)
CCNC(=S)NC1CC2CCC(C1)N2Cc1ccccc1 (configuration not stated)	none
COc1ccccc1NC(=O)N(C)C[C@H]1OCc2cnnn2CCCC(=O)N([C@H](C)CO)C[C@@H]1C	none (no result: MCF10A rereplic, SW480 rereplic, Chronic BCR inh)
COc1ccc(NC(=O)Nc2nnc(-c3cccs3)s2)cc1	TDP1 cell CPT inconclusive
CCc1c(C(C)=O)oc2ccc3c(C)cc(=O)oc3c12	DT40 TDP1 no CPT inconclusive
CN(Cc1ccccc1)Cc1nc2scc(-c3ccccc3)c2c(=O)[nH]1	TDP1 cell CPT 13µM, Chronic BCR inh inconclusive, DT40 TDP1 no CPT inconclusive
O=c1[nH]cnc2[nH]cc(CN3CCCCC3)c12	none (no result: MCF10A rereplic, SW480 rereplic, Chronic BCR inh, IL1B secr inh)
Nc1sc2c(c1C(=O)NCCc1ccccc1)CCCC2	TDP1 cell CPT inconclusive, DT40 TDP1 no CPT 15µM (no result: MCF10A rereplic, SW480 rereplic, Chronic BCR inh)
CCC(CCC(C)C1CCC2C3CC=C4CC(OC(C)=O)CC[C@@]4(C)C3CC[C@@]12C)C(C)C (some centres not stated)	none (no result: MCF10A rereplic, SW480 rereplic, Chronic BCR inh, IL1B secr inh)
COc1nc(N/N=C/c2ccc(-c3ccccc3[N+](=O)[O-])o2)nc(N2CCOCC2)n1	MCF10A rereplic 10µM, TDP1 cell CPT inconclusive, SW480 rereplic inconclusive, Chronic BCR inh inconclusive, DT40 TDP1 no CPT inconclusive
CCOC(=O)c1c(NC(=O)C2COc3ccccc3O2)sc2c1CCN(Cc1ccccc1)C2 (configuration not stated)	MCF10A rereplic inconclusive, TDP1 cell CPT 23.1µM
Cc1nnc(SCc2nc3scc(-c4ccccc4)c3c(=O)[nH]2)s1	none
CC(C)C1C(=O)N(Cc2cn(Cc3ccco3)nn2)CCS(=O)(=O)N1Cc1ccc(-c2ccc(Cl)cc2)cc1 (configuration not stated)	TDP1 cell CPT 9.2µM, DT40 TDP1 no CPT 6.51µM (no result: MCF10A rereplic, SW480 rereplic, Chronic BCR inh)
c1ccc2c(c1)oc1c(-c3cccc4nccn34)cccc12	TDP1 cell CPT 13µM, DT40 TDP1 no CPT inconclusive (no result: MCF10A rereplic, SW480 rereplic, Chronic BCR inh)
COc1ccccc1Nc1nc(-c2c(C)[nH]c3ccccc23)cs1	MCF10A rereplic 5.8µM, TDP1 cell CPT inconclusive, SW480 rereplic 10µM, DT40 TDP1 no CPT inconclusive
CC(C)NC(=O)N1CCC2(CC1)CCN(C(=O)c1cccc(F)c1)CC2	none (no result: MCF10A rereplic, SW480 rereplic, Chronic BCR inh, IL1B secr inh)
O=c1c2ccccc2nnn1CSc1nc2ccccc2c(=O)n1Cc1ccco1	MCF10A rereplic inconclusive, TDP1 cell CPT 23µM, DT40 TDP1 no CPT 21µM
